Laboratory results from PubChem BioAssay (NCI).
The panel holds about 83,000 compounds, 20% with a hit somewhere; the sample as a whole holds those more often.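 Single-concentration screen, 48 h exposure, 96-well plates. Endpoint: percent growth. Below 10 = active.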 Calls of active or inactive are those of the source.

Key:
Assay in all cases: NCI-60 one-dose screen, 48 h (100 = growth as untreated, 0 = no growth, -100 = all killed)
HT29 colon = details: 10 µM unless noted
SNB-75 CNS = details: 10 µM unless noted
SNB-19 CNS = details: 10 µM unless noted
U251 CNS = details: 10 µM unless noted
PC-3 prostate = details: 10 µM unless noted
SK-MEL-5 melanoma = details: 10 µM unless noted
UACC-62 melanoma = details: 10 µM unless noted
LOX IMVI melanoma = details: 10 µM unless noted
SK-MEL-28 melanoma = details: 10 µM
SK-MEL-2 melanoma = details: 10 µM unless noted

Measured: growth

COc1cc2nc(-c3cnc(N(C)C)nc3)nc(NC3CCN(Cc4ccccc4)CC3)c2cc1OC
inactive: SK-MEL-5 melanoma 10.6% | SK-MEL-2 melanoma 89.5%
active: HT29 colon -84.4% | SNB-75 CNS -96.7% | SNB-19 CNS -79.2% | U251 CNS -87.4% | PC-3 prostate -83.2% | UACC-62 melanoma -94.5% | LOX IMVI melanoma -91.9% | SK-MEL-28 melanoma -78.7%

CC1(O)COCCCCOc2c(CN)cccc2NC(=O)c2nc(cnc2N)-c2ccc(cc2)S(=O)(=O)C(C)(C)C1 (stereo not given)
inactive: PC-3 prostate 14%
active: HT29 colon 1.64% | SNB-75 CNS -60.3% | SNB-19 CNS -55.9% | U251 CNS -74.9% | SK-MEL-5 melanoma -94.9% | UACC-62 melanoma -90.8% | LOX IMVI melanoma -86.3% | SK-MEL-28 melanoma -87.8% | SK-MEL-2 melanoma -32.6%

CC(=O)n1cc(-c2c[nH]c3ccccc23)c(-c2ccc(Cl)cc2)n1
inactive: HT29 colon 95.9% | SNB-75 CNS 80.9% | SNB-19 CNS 112% | U251 CNS 74.9% | PC-3 prostate 81.5% | SK-MEL-5 melanoma 78.8% | UACC-62 melanoma 93.5% | LOX IMVI melanoma 86.8% | SK-MEL-28 melanoma 93.7% | SK-MEL-2 melanoma 97.6%

CNCCNc1nc2ccccc2c2c(=O)c3cc(F)ccc3sc12
inactive: SNB-75 CNS 47.4% | SNB-19 CNS 69.1% | PC-3 prostate 34% | SK-MEL-5 melanoma 88.1% | UACC-62 melanoma 22.3% | LOX IMVI melanoma 17.7% | SK-MEL-28 melanoma 84.6% | SK-MEL-2 melanoma 85.2%
active: HT29 colon -30.9% | U251 CNS -53.3%

O=C(Nc1ccc(-c2nc3cc4ccccc4cc3[nH]2)cc1)c1cccc(Br)c1
inactive: HT29 colon 12.4% | SNB-75 CNS 66.2% | SNB-19 CNS 36.2% | U251 CNS 25.9% | PC-3 prostate 51.1% | SK-MEL-5 melanoma 37.1% | UACC-62 melanoma 39% | SK-MEL-28 melanoma 41.8% | SK-MEL-2 melanoma 49.4%
active: LOX IMVI melanoma -6.26%

COC(=O)c1c2c(c(C)[n+]([O-])c1C)C(=O)C(NCc1ccc(Br)cc1)=CC2=O
inactive: SNB-75 CNS 84.5% | SNB-19 CNS 19% | PC-3 prostate 27.6% | LOX IMVI melanoma 16.9% | SK-MEL-28 melanoma 65.3% | SK-MEL-2 melanoma 47.1%
active: HT29 colon 9.96% | U251 CNS 9.45% | SK-MEL-5 melanoma -93.1% | UACC-62 melanoma -16.2%

CCOc1ccc2nc(C)cc(Nc3ccc(Br)cc3)c2c1
inactive: HT29 colon 77.8% | SNB-75 CNS 89.7% | SNB-19 CNS 101% | U251 CNS 98.1% | PC-3 prostate 86.7% | SK-MEL-5 melanoma 97.1% | UACC-62 melanoma 103% | LOX IMVI melanoma 106% | SK-MEL-28 melanoma 108% | SK-MEL-2 melanoma 109%

Brc1ccc(Oc2ccc(Nc3ncnc4onc(-c5ccccc5)c34)cc2)cc1
inactive: HT29 colon 95.5% | SNB-75 CNS 86.7% | SNB-19 CNS 106% | U251 CNS 98.9% | PC-3 prostate 102% | SK-MEL-5 melanoma 92.6% | UACC-62 melanoma 88.6% | LOX IMVI melanoma 94.5% | SK-MEL-28 melanoma 97.2% | SK-MEL-2 melanoma 110%

O=C(c1nc2ccccc2[nH]1)C1C(c2ccc(F)cc2)C2CC3CCCCC3N2[C@@]12C(=O)Nc1ccc(Cl)cc12 (stereo not given in full)
inactive: HT29 colon 24.9% | SNB-75 CNS 36.7% | SNB-19 CNS 54.1% | U251 CNS 51.2% | PC-3 prostate 35.4% | SK-MEL-5 melanoma 47.3% | UACC-62 melanoma 55.1% | LOX IMVI melanoma 46% | SK-MEL-28 melanoma 61% | SK-MEL-2 melanoma 65.8%

CCOC(=O)C1=C(C)N=c2s/c(=C\c3ccccc3O)c(=O)n2C1c1ccc(OC)c2ccccc12 (stereo not given)
inactive: SNB-19 CNS 58.1% | PC-3 prostate 22.9%
active: HT29 colon -52.2% | SNB-75 CNS -44.2% | U251 CNS -68.6% | SK-MEL-5 melanoma -98.1% | UACC-62 melanoma -85.4% | LOX IMVI melanoma -85.6% | SK-MEL-28 melanoma -96.2% | SK-MEL-2 melanoma -75.5%

CS(=O)(=O)Nc1ccc(C(=O)NC(C(=O)NO)c2ccc(-c3cccc(F)c3)cc2)cc1 (stereo not given)
inactive: HT29 colon 53.2% | SNB-75 CNS 24.8% | SNB-19 CNS 45.2% | U251 CNS 94.1% | PC-3 prostate 86.9% | SK-MEL-5 melanoma 48% | UACC-62 melanoma 79% | LOX IMVI melanoma 44.8% | SK-MEL-28 melanoma 91.8% | SK-MEL-2 melanoma 73.6%

CC1=C(C(=O)OCC2CCN(C(=O)OC(C)(C)C)CC2)[C@H](c2cccc(Br)c2)C2=C(CC(C)(C)CC2=O)N1
inactive: HT29 colon 16.7% | SNB-75 CNS 47.8% | SNB-19 CNS 42.5% | U251 CNS 30% | PC-3 prostate 17.5% | UACC-62 melanoma 36.1% | LOX IMVI melanoma 17.5% | SK-MEL-28 melanoma 50.1% | SK-MEL-2 melanoma 61.1%
active: SK-MEL-5 melanoma -32.8%

CC1=C(CC(=O)c2cccc([N+](=O)[O-])c2)C(=O)c2ccccc2C1=O
active: SNB-75 CNS -84.6% | U251 CNS -81% | SK-MEL-5 melanoma 4.78% | UACC-62 melanoma -50.8% | LOX IMVI melanoma -51.9% | SK-MEL-28 melanoma -89.9% | SK-MEL-2 melanoma -36.2%
inactive: HT29 colon 106% | SNB-19 CNS 13% | PC-3 prostate 42.8%

COC(=O)/C(=C\c1c(-c2ccccc2)[nH]c2ccccc12)S(C)(=O)=O
inactive: SNB-19 CNS 37.6% | U251 CNS 26.4% | PC-3 prostate 25.6% | SK-MEL-5 melanoma 14.3% | UACC-62 melanoma 37.1% | LOX IMVI melanoma 45.1% | SK-MEL-28 melanoma 36.1% | SK-MEL-2 melanoma 39.1%
active: HT29 colon 8.37% | SNB-75 CNS -4.33%

Nc1no[n+]([O-])c1-c1nnc2c(n1)-c1ccccc1C2=O
inactive: HT29 colon 57.1% | SNB-75 CNS 95% | SNB-19 CNS 84.5% | U251 CNS 88% | PC-3 prostate 33.6% | SK-MEL-5 melanoma 19.7% | UACC-62 melanoma 64.3% | LOX IMVI melanoma 27.5% | SK-MEL-28 melanoma 81.4% | SK-MEL-2 melanoma 86.9%

COc1ccc(C(=O)C2CC2c2ccc(Cl)cc2)cc1 (stereo not given)
inactive: HT29 colon 104% | SNB-75 CNS 75.6% | SNB-19 CNS 117% | U251 CNS 82.4% | PC-3 prostate 72.5% | SK-MEL-5 melanoma 96.7% | UACC-62 melanoma 84.9% | LOX IMVI melanoma 91.1% | SK-MEL-28 melanoma 107% | SK-MEL-2 melanoma 89%

COc1cc(C(=O)NN=C2c3ccccc3-c3ccccc32)cc(OC)c1OC
active: HT29 colon 5.22% | SK-MEL-5 melanoma 7.14% | SK-MEL-2 melanoma 6.51%
inactive: SNB-75 CNS 14.2% | SNB-19 CNS 42.4% | U251 CNS 20.9% | PC-3 prostate 31% | UACC-62 melanoma 44.2% | LOX IMVI melanoma 28.7% | SK-MEL-28 melanoma 46.6%

COc1ccc(/C=C2\NC(=O)NC2=O)cc1O
inactive: HT29 colon 107% | SNB-75 CNS 105% | SNB-19 CNS 102% | U251 CNS 99.2% | PC-3 prostate 101% | SK-MEL-5 melanoma 102% | UACC-62 melanoma 103% | LOX IMVI melanoma 95.3% | SK-MEL-28 melanoma 104% | SK-MEL-2 melanoma 115%

CCC(C)(C)C(=O)O[C@H]1C[C@@H](C)C=C2C=C[C@H](C)[C@H](CC[C@@H]3CC=CC(=O)O3)[C@H]21
active: LOX IMVI melanoma -47.4%
inactive: HT29 colon 44.5% | SNB-75 CNS 80.4% | SNB-19 CNS 84% | U251 CNS 82.2% | PC-3 prostate 49.1% | SK-MEL-5 melanoma 71% | UACC-62 melanoma 72.5% | SK-MEL-28 melanoma 79.2% | SK-MEL-2 melanoma 86.1%

N#C/C(=C1\SC(=O)CN1c1ccccc1)c1nc2ccccc2s1
inactive: HT29 colon 108% | SNB-75 CNS 88.7% | SNB-19 CNS 94.3% | U251 CNS 91.9% | PC-3 prostate 92% | SK-MEL-5 melanoma 93.3% | UACC-62 melanoma 91.1% | LOX IMVI melanoma 88.3% | SK-MEL-28 melanoma 106% | SK-MEL-2 melanoma 86.1%

Brc1ccc(Nc2nc3ccccc3nc2Nc2ccc(Br)cc2)cc1
active: HT29 colon -46.1% | SNB-75 CNS -7.54% | U251 CNS -58.5% | PC-3 prostate -0.436% | SK-MEL-5 melanoma -85.6% | UACC-62 melanoma -16.2% | LOX IMVI melanoma -87% | SK-MEL-28 melanoma -44.2% | SK-MEL-2 melanoma -58%
inactive: SNB-19 CNS 16.6%

COC(=O)/C(CCC=C(C)C)=C1\[C@@H](OC(C)=O)C[C@@]2(C)[C@H]1C[C@@H](O)[C@H]1[C@@]3(C)CC[C@H](NCc4ccccc4)[C@@H](C)[C@@H]3CC[C@@]12C
inactive: HT29 colon 14.8% | SNB-75 CNS 65.1% | SNB-19 CNS 81.9% | U251 CNS 49.2% | PC-3 prostate 31.3% | SK-MEL-5 melanoma 59.4% | UACC-62 melanoma 69.3% | LOX IMVI melanoma 47.3% | SK-MEL-28 melanoma 74.6% | SK-MEL-2 melanoma 94.4%

COC(=O)c1c2c(c(C)[n+]([O-])c1C)C(=O)C=C(NCc1ccccc1)C2=O
active: HT29 colon 5.35% | SNB-75 CNS -71.5% | SNB-19 CNS -11.4% | U251 CNS -9.66% | PC-3 prostate 4.06% | SK-MEL-5 melanoma -98.5% | UACC-62 melanoma -72.3% | LOX IMVI melanoma -28.2% | SK-MEL-2 melanoma -29.6%
inactive: SK-MEL-28 melanoma 14.1%

Cc1ccc2[nH]c(=O)cc(-n3nncc3Cn3c4ccccc4c4ccccc43)c2c1
inactive: HT29 colon 113% | SNB-75 CNS 81.2% | SNB-19 CNS 97.1% | U251 CNS 99.2% | PC-3 prostate 92.8% | SK-MEL-5 melanoma 94.5% | UACC-62 melanoma 94.9% | LOX IMVI melanoma 98.2% | SK-MEL-28 melanoma 108% | SK-MEL-2 melanoma 103%
